PubChem BioAssay (NCATS)
Results filed as inconclusive are left out. The source made the active and inactive calls. Calls come from the whole dose curve; as a rule, active = well fitted curve in the direction sought with a large enough effect; inconclusive = small, poorly fitted or top-dose-only effect, or another doubt; inactive = no such curve, though single readings can be large; an effect the other way counts as inactive or inconclusive.

Key:
[1] = Cell Viability - LYMP2-004 (AID 966); note: nearly all actives have a fitted effect of over 65% in size
Procedure, shortened: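 Luminescent ATP read-out (CellTiter-Glo, 30 min RT) after 24 hr compound exposure at 37 C; 2500 lymphoblastoid cells/well, complete medium. Decrease in ATP = cytotoxicity; AC50 from standard Hill model.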

[2] = Cell Viability - LYMP2-005 (AID 967); note: series mostly up to about 92 µM
Procedure, shortened: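 LYMP2-005 human lymphoblastoid cells (2500/well) were treated with compounds for 24 h at 37 C. Intracellular ATP was then measured by CellTiter-Glo luminescence after 30 min at room temperature. AC50 values came from Hill-equation fits of qHTS concentration-response data.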

[3] = Cell Viability - LYMP2-009 (AID 968); note: series mostly up to about 92 µM; nearly all actives have a fitted effect of over 55% in size
[4] = Cell Viability - LYMP2-011 (AID 969);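 note: cells exposed to compound for 24 hours; nearly all actives have a fitted effect of over 60% in size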
Procedure, shortened: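 Luminescent ATP read-out (CellTiter-Glo, 30 min RT) after 24 hr compound exposure at 37 C in human lymphoblastoid cells, 2500 cells/well. Decreasing ATP indicates cytotoxicity; AC50 from standard Hill fit.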

[5] = Cell Viability - LYMP2-013 (AID 970); note: series mostly up to about 92 µM; nearly all actives have a fitted effect of over 55% in size
Procedure, shortened: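 CellTiter-Glo luminescence (cellular ATP) read after 30 min at RT. Cells: human lymphoblastoid line, 2500/well, 24 hr compound exposure at 37 C. Tetraoctylammonium bromide positive control; AC50 via standard Hill fit of qHTS titrations.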

[6] = Cell Viability - LYMP2-015 (AID 971); note: nearly all actives have a fitted effect of over 55% in size
Procedure, shortened: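 qHTS cytotoxicity: 2500 cells/well, 5 hr 37 C, compound 24 hr 37 C, CellTiter-Glo 30 min RT, luminescence. Loss of ATP = toxicity; AC50 via standard Hill fit.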

[7] = Cell Viability - LYMP2-017 (AID 972);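 note: series mostly up to about 92 µM; cells exposed to compound for 24 hours at 37 °C; nearly all actives have a fitted effect of over 55% in size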
Procedure, shortened: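 Luminescent ATP read-out (CellTiter-Glo, 30 min RT) reports viable cell number. Cells: human lymphoblastoid line, 2500 per well, 5 hr preincubation, 24 hr compound exposure at 37 C. AC50 is derived from qHTS concentration-response data using the standard Hill model.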

[8] = Cell Viability - LYMP2-019 (AID 973); note: nearly all actives have a fitted effect of over 55% in size
Procedure, shortened: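 qHTS, 1536-well; 2500 cells/well; 5 hr pre-incubation, 24 hr compound exposure, 37 C; CellTiter-Glo added, 30 min RT; luminescence read; AC50 via standard Hill equation.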

[9] = Cell Viability - LYMP2-021 (AID 974)
Procedure, shortened: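 ATP luminescence (CellTiter-Glo, 30 min RT) after 24 h compound exposure at 37 C; 2500 human lymphoblastoid cells/well, 5 h settle beforehand. Cytotoxicity = concentration-dependent ATP drop, AC50 by Hill fit.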

[10] = Cell Viability - LYMP2-023 (AID 975)
Procedure, shortened: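 CellTiter-Glo luminescence after 30 min at room temperature; decrease in intracellular ATP reflects toxicity. Cells: human lymphoblastoid line, 2500/well, 24 hr compound exposure at 37 C. AC50 fitted to standard Hill equation from concentration-response.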

Measured: Potency

Cc1ccc(C)c(O)c1
inactive: all assays above

COc1ccc(N=[N+]([O-])c2ccc(OC)cc2)cc1
inactive: all assays above

Nc1cccc(S(=O)(=O)O)c1
inactive: all assays above

C=CCCCCCCC=C
inactive: all assays above

CC(=O)c1cccc([N+](=O)[O-])c1
inactive: all assays above

Cc1cc(C)c(N)cc1C
inactive: all assays above

FB(F)F
inactive: all assays above

C=CCCCC
inactive: all assays above

CCCCC(CC)COC(=O)CCCCC(=O)OCC(CC)CCCC (stereo unspecified)
inactive: all assays above

CC(C)Nc1ccccc1
inactive: all assays above

CC(O)COC(C)(C)C (stereo unspecified)
inactive: all assays above

CCNS(=O)(=O)c1ccc(C)cc1
inactive: all assays above

Cc1cccc(C)c1
inactive: all assays above

Cc1ccc2c(c1[N+](=O)[O-])C(=O)c1ccccc1C2=O
inactive: all assays above

NC(=S)NNC(N)=S
inactive: all assays above

O=[N+]([O-])c1cccc(Cl)c1
inactive: all assays above

Nc1cccc(O)c1
inactive: all assays above

Cc1ccc2nc(-c3ccc(N)cc3)sc2c1S(=O)(=O)O
inactive: all assays above

C=C(C)C(N)=O
inactive: all assays above

c1ccc2n[nH]nc2c1
inactive: all assays above

Cc1ccccc1C#N
inactive: all assays above

FC(F)(F)c1cccc(Cl)c1
inactive: all assays above

Nc1nc(CC(=O)O)cs1
inactive: all assays above

CC(C)Cc1nccs1
inactive: all assays above

Clc1cc(Cl)cc(Cl)c1
inactive: all assays above

C[C@@H]1O[C@@H](O[C@@H]2[C@@H](O)[C@H](OCCc3ccc(O)c(O)c3)O[C@H](CO[C@@H]3O[C@H](CO)[C@@H](O)[C@H](O)[C@H]3O)[C@H]2OC(=O)/C=C/c2ccc(O)c(O)c2)[C@H](O)[C@H](O)[C@H]1O
inactive: all assays above

O=C(O)CNC(=O)c1ccc(CO)o1
inactive: all assays above

Cc1ccc(N(C)C)cc1
inactive: all assays above

Nc1ccc(Cl)cc1[N+](=O)[O-]
inactive: all assays above

FC(F)(F)c1ccccc1Cl
inactive: all assays above

Cc1c(C(=O)O)cccc1[N+](=O)[O-]
inactive: all assays above

CCCCCCCCC/C=C/CC1CC(=O)OC1=O (stereo unspecified)
inactive: all assays above

BrC/C=C/CBr
inactive: all assays above

COc1ccc(N)c(OC)c1
inactive: all assays above

CC(C)=CCC/C(C)=C/C=O
inactive: all assays above

Cc1ccc2cccnc2c1
inactive: all assays above

COc1cccc2sc(N)nc12
inactive: all assays above

C=C(C)OC(C)=O
not listed: [7]
inactive: all other assays above

CCCCC(CC)C(=O)O (stereo unspecified)
not listed: [9]
inactive: all other assays above

CC(=O)Nc1ccccc1C
inactive: all assays above

Nc1nc(-c2ccccc2)cs1
not listed: [9]
inactive: all other assays above

NC(=O)c1ccccc1[N+](=O)[O-]
not listed: [9]
inactive: all other assays above

O=C(O)c1ccccc1C(=O)O
not listed: [9]
inactive: all other assays above

CC(=O)CCc1ccccc1
not listed: [7] | [10]
inactive: all other assays above

CCOC(C)(C)C
inactive: all assays above

Cc1c(N)cccc1N
not listed: [7]
inactive: all other assays above

CC(C)=C1CCC(C)CC1=O (stereo unspecified)
not listed: [9]
inactive: all other assays above

Cc1ccc2ncccc2c1
not listed: [7]
inactive: all other assays above

Nc1cc(Cl)c([N+](=O)[O-])cc1O
not listed: [9]
inactive: all other assays above

Cc1ccc(C)o1
not listed: [7]
inactive: all other assays above

CCOc1ccccc1N
inactive: all assays above

Cc1ccco1
not listed: [9]
inactive: all other assays above

C=CC(=O)OCCCC
not listed: [9]
inactive: all other assays above

O=Cc1ccccc1Cl
not listed: [7] | [10]
inactive: all other assays above

Cc1cc(C)cc(N)c1
inactive: all assays above

CC(=O)OCCC(C)C
not listed: [9]
inactive: all other assays above

CC(=O)c1cc(C)oc1C
not listed: [7] | [10]
inactive: all other assays above
